In PubChem BioAssay (NCATS):
Records with an inconclusive call do not appear. Activity calls are given as the source filed them. Unless noted, calls come from the whole dose curve; as a rule, active = well fitted curve in the direction sought with a large enough effect; inconclusive = small, poorly fitted or top-dose-only effect, or another doubt; inactive = no such curve, though single readings can be large; an effect the other way counts as inactive or inconclusive.

System: not listed separately
Assay: qHTS of Trypanosoma Brucei Inhibitors: LOPAC Validation (AID 624147); note: 0% is about no effect
Conditions: purified enzyme assay, luminescence, 45 min; series mostly up to 57.5 µM
Method in brief: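 In this concentration-response screen, enzyme-free wells defined baseline while DMSO plates tracked drift. Each reaction combined TbPYK, substrate, compound and 130 uM ADP for 45 min at room temperature. Kinase-Glo Plus luminescence gave the signal.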

Structure (SMILES)	outcome
Nc1ncnc2n[nH]c(Nc3ccc(F)cc3)c12	inactive
O=C1NC(=O)/C(=C/c2ccc3c(c2)OC(F)(F)O3)S1	inactive
COC(=O)C1=CO[C@@H](O)[C@@H]2C(CO)=CC[C@H]12	inactive
Clc1ccc2c(c1)N=C(N1CCNCC1)c1ccccc1N2	inactive
CCN(CC)CCNC(=O)c1ccc(NS(C)(=O)=O)cc1	inactive
N[C@@H](Cn1ccc(=O)c(O)c1)C(=O)O	inactive
Cc1nn(-c2ccccc2)c(C)c1/C=N/N1CCN(Cc2ccccc2)CC1	inactive

Molecular target: Glucagon-like peptide 1 receptor (Homo sapiens) (UniProt P43220)
Sequence (P43220 whole entry, looked up): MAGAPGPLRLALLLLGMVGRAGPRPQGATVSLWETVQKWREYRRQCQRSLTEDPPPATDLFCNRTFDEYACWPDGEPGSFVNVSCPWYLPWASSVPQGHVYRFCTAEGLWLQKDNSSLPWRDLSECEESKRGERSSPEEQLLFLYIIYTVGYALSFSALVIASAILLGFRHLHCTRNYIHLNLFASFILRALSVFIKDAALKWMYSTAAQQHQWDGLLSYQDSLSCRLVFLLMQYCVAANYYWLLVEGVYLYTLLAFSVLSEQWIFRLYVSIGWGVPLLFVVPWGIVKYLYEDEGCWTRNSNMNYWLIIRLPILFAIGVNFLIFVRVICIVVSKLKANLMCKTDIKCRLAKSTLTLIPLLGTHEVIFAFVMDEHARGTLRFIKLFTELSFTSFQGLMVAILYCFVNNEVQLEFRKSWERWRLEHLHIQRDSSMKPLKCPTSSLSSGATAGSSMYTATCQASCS
Assay: qHTS of GLP-1 Receptor Agonists: LOPAC Validation (AID 624148);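 note: 0% is about no effect; higher luminescence signal means agonism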
Conditions: GLP-1R agonist cell assay; series mostly up to 46.1 µM
Method in brief: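 HEK293 cells stably co-expressing GLP-1R and a cAMP-responsive luciferase reporter, plated 12 hours before compound, then incubated 4-6 hr at 37 deg C. Luminescence read 12 min after detection reagent.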

Structure (SMILES)	outcome
Nc1ncnc2n[nH]c(Nc3ccc(F)cc3)c12	inactive
O=C1NC(=O)/C(=C/c2ccc3c(c2)OC(F)(F)O3)S1	inactive
COC(=O)C1=CO[C@@H](O)[C@@H]2C(CO)=CC[C@H]12	inactive
Clc1ccc2c(c1)N=C(N1CCNCC1)c1ccccc1N2	inactive
CCN(CC)CCNC(=O)c1ccc(NS(C)(=O)=O)cc1	inactive
N[C@@H](Cn1ccc(=O)c(O)c1)C(=O)O	inactive
Cc1nn(-c2ccccc2)c(C)c1/C=N/N1CCN(Cc2ccccc2)CC1	inactive

System: not listed separately
Assay: qHTS of Nrf2 Activators: LOPAC Validation (AID 624149); note: 0% is about no effect
Conditions: Nrf2/ARE reporter cell assay; series mostly up to 46.1 µM
Method in brief: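 Luminescence read-out of ARE-luciferase activation: AREc32_Fluc cells treated with compounds for 24 hr at 37 deg C, then lysed with Steady-Glo for 30 min at room temperature before reading.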

Structure (SMILES)	outcome
Nc1ncnc2n[nH]c(Nc3ccc(F)cc3)c12	inactive
O=C1NC(=O)/C(=C/c2ccc3c(c2)OC(F)(F)O3)S1	inactive
COC(=O)C1=CO[C@@H](O)[C@@H]2C(CO)=CC[C@H]12	inactive
Clc1ccc2c(c1)N=C(N1CCNCC1)c1ccccc1N2	inactive
CCN(CC)CCNC(=O)c1ccc(NS(C)(=O)=O)cc1	inactive
N[C@@H](Cn1ccc(=O)c(O)c1)C(=O)O	inactive
Cc1nn(-c2ccccc2)c(C)c1/C=N/N1CCN(Cc2ccccc2)CC1	inactive

System: not listed separately
Assay: HTS Assay for Allosteric Antagonists of the Human D2 Dopamine Receptor: Hit Validation in HTRF (AID 624455);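 note: stable D1 dopamine receptor cell line scored for blocking the D1 response; % is set by controls: 0 for no effect and ±100 for the full control effect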
Conditions: Cells stably expressing D1 dopamine receptor, inhibition mode; series mostly up to 46.1 µM
Method in brief: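 First, antagonism was screened by calcium flux in a force-coupled, inducible Hek293 Trex D2 line challenged with EC80 dopamine. Hits then went into an HTRF assay in cells stably expressing D1, testing inhibition of the D1 response.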

Structure (SMILES)	outcome
Nc1ncnc2n[nH]c(Nc3ccc(F)cc3)c12	inactive
O=C1NC(=O)/C(=C/c2ccc3c(c2)OC(F)(F)O3)S1	inactive
COC(=O)C1=CO[C@@H](O)[C@@H]2C(CO)=CC[C@H]12	inactive
Clc1ccc2c(c1)N=C(N1CCNCC1)c1ccccc1N2	inactive
CCN(CC)CCNC(=O)c1ccc(NS(C)(=O)=O)cc1	inactive
N[C@@H](Cn1ccc(=O)c(O)c1)C(=O)O	inactive
Cc1nn(-c2ccccc2)c(C)c1/C=N/N1CCN(Cc2ccccc2)CC1	inactive

System: not listed separately
Assay: qHTS assay for small molecule activators of the nuclear factor-kappa B (NF-kB) signaling pathway (AID 651749; active = well fitted activation curve with a large enough effect in the signal ratio; the % refers to the signal ratio; note: % of control where 0% means no effect)
Conditions: NF-kB-bla ME-180 cells, beta-lactamase FRET ratio, 16 h; stronger effect = higher value
Method in brief: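 NF-kB-bla ME-180 cells carrying a beta-lactamase reporter under an NF-kB response element, 2,000 cells/well, exposed to compound for 16 hr at 37C; FRET-based beta-lactamase fluorescence read-out of pathway activation.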

Structure (SMILES)	activation
CN1C(=O)c2ccccc2C1=O	0.745% (inactive)
O=C(Nc1ccc(Cl)cc1)Nc1ccc(Cl)c(Cl)c1	6.88% (inactive)
Cc1cc(C(C)(C)C)c(O)c(C(C)(C)C)c1	-0.477% (inactive)
CCCCCCCCCCCC[N+](C)(C)Cc1ccccc1	3.11% (inactive)
